# According to PubChem BioAssay AID651550 (National Center for Advancing Translational Sciences (NCATS), 2012):
# The campaign covered roughly 360,000 compounds. About 1,100 (0.31%) were called active. The list comes from a sample in which actives are over-represented; it also holds similar structures and randomly drawn compounds. A number with no mark means an inactive call. Cut-off read from the data, not from the text of the source: active = activity change below about -80%; inconclusive = mostly about -51% to -80%; inactive = weaker than that.
# Target: RAC-alpha serine/threonine-protein kinase (Homo sapiens) (UniProt P31749)
# Assay: HTS Assay for Inhibitors of Akt Phophorylation: Primary Screen
# Conditions: Neuro2A IGF-stimulated pAkt S473 HTRF, 20 min; at 50 µM, active compounds read low
# In short: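 Single-point screen (50 µM final compound) in Neuro2A cells stimulated 20 min with 6 nM IGF at 37 deg C. After lysis, Ser473-phosphorylated Akt read by HTRF (ex 330 nm, em 615/665 nm) as the 665/615 ratio.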
# % is set by controls: 0 for no effect and ±100 for the full control effect.
row,SMILES,activity change
1,COc1cccc(N(C(=O)CNC(=O)c2ccco2)C(C(=O)NC2CCCCC2)c2cccnc2)c1 (stereo unspecified),inactive
2,Cc1ccc2[nH]c(=O)c(COC(=O)c3ccccn3)cc2c1,-7.82%
3,COc1cccc(N(CC(=O)N2CCc3ccccc3C2)S(C)(=O)=O)c1,-106% (active)
4,CC1(C(=O)O)CCCN(C(=O)/C=C/c2ccccc2)C1 (stereo unspecified),inactive
5,COc1ccc(OC)c(NC(=O)Cc2cccs2)c1,inactive
6,Cn1c(=O)c2c(-c3cccc(Br)c3)c(C#N)c(N)nc2n(C)c1=O,inactive
7,Cc1ccnc(NC(=O)CCC(=O)N(CC(=O)NCc2ccccc2)Cc2ccco2)c1,inactive
8,COc1ccc(NC(=O)C(c2ccncc2)n2c(=O)c(-c3cc4ccccc4[nH]3)nc3ccccc32)cc1 (stereo unspecified),inactive
9,CCc1c(Nc2ccccc2C)nc(N)[nH]c1=O,inactive
10,CCOc1ccc2c(c1)cc(CN(C(=O)CC)C1CCCCC1)c1nnnn12,1.69%
11,Cc1cccc(NC(=O)CSC(N)=O)c1C,-113% (active)
12,Cc1ccc(Cl)c(OCC(=O)N2CCc3ccccc3C2)c1,inactive
13,Cc1cccc(C(=O)Nc2ccc3c(c2)C(=O)N(CC(C)C)C3=O)c1,inactive
14,Cc1ccc(-c2nc(C#N)c(NCCCn3ccnc3)o2)cc1,inactive
15,CC(C)CC1(C)NC(=O)N(CC(=O)Nc2ccc3c(c2)OCCO3)C1=O (stereo unspecified),inactive
16,Nc1nnc(SCn2nnc3ccccc3c2=O)s1,inactive
17,COc1ccc(-c2nc3ccccc3n2CCC(C)C)cc1OC,-7.53%
18,O=C(COC(=O)c1ccccc1O)NCc1ccco1,inactive
19,CCn1cc(C(=O)NC2CCCCCC2)c(=O)c2cc(S(=O)(=O)N3CCCCC3)ccc21,inactive
20,FC(F)(F)c1cc(-c2cccs2)nc(NCc2ccco2)n1,-2.47%
21,O=C(Nc1ncc2c(n1)CC(c1ccco1)CC2=O)c1ccc(Cl)cc1 (stereo unspecified),inactive

row,SMILES,activity change
1,O=C(COC(=O)c1cc([N+](=O)[O-])ccc1NCc1ccccc1)NC1CCCCC1,inactive
2,NC(=NC(=O)c1ccccc1)N1CCOCC1,inactive
3,CCc1ccc2c(c1)cc(CN(C(=S)Nc1ccccc1Cl)C1CC1)c1nnnn12,-83.6% (active)
4,CCCCOCCCNC(=O)C[C@@H]1C[C@@]2(C(=O)OCC)CCCC=C2N(CCC2=CCCCC2)C1=O,inactive
5,CCN1C(=O)/C(=C\N2CCOCC2)SC1=S,inactive
6,COc1ccc2ccccc2c1CNCc1ccccn1,inactive
7,Cc1ccc(S(=O)(=O)N2C[C@H]3n4c(=O)ccc(=O)n4C[C@H](OC(=O)NC4CCCC4)[C@@]3(O)C2)cc1,inactive
8,CCC(c1nc2ccccc2[nH]1)n1c(=O)c(-c2cccs2)nc2ccccc21 (stereo unspecified),inactive
9,CCOc1ccc(N(CC(=O)NCc2ccc(OC)cc2)S(=O)(=O)c2c(C)noc2C)cc1,-134% (active)
10,Cc1[nH]c2ccccc2c1C(=O)c1cc([C@H](NC(=O)OC(C)(C)C)C(C)C)sc1N,inactive
11,COCCn1c(-c2ccc(OC)c(OC)c2)nc2ccccc21,-119% (active)
12,CC1=NN(C(C)C)C(=O)C1,-118% (active)
13,NC(=O)c1c(NC(=O)CSc2nnc(-c3ccco3)n2N)sc2c1CCCC2,inactive
14,COC(=O)C[C@H]1C=C[C@H](NC(=O)c2ccc(F)cc2)[C@@H](CO)O1,inactive
15,CSCCC(C(=O)NC(C)(C)C)n1c(-c2ccccc2)nc2ccccc21 (stereo unspecified),inactive
16,CCOC(=O)NN1C(=O)c2ccccc2NC1c1ccccc1O (stereo unspecified),inactive
17,NC(=NC(=O)c1ccccc1)C1=C(O)CCC1=O,-110% (active)
18,O=C(C(=O)N1CCN(c2ccccc2)CC1)c1ccc2c(c1)OCO2,inactive
19,CCc1nc2sc3c(Cl)ncnc3c2c2c1CCCC2,inactive
20,O=C(NNC(=O)C1CCN(c2ncccn2)CC1)c1ccccc1,inactive
